What was measured:
[1] = target: T1, Aspartate--tRNA(Asp/Asn) ligase (Mycobacterium tuberculosis (strain ATCC 25618 / H37Rv)) (UniProt P9WFW3); assay: Assay for Asp RNA synthetase-1 from Mycobacterium tuberculosis; format: functional; set-up: scale not given: direction of the effect not stated beside the values; settings: 30 µM; note: in the data most compounds retested in dose-response had high values
T1 sequence (whole entry): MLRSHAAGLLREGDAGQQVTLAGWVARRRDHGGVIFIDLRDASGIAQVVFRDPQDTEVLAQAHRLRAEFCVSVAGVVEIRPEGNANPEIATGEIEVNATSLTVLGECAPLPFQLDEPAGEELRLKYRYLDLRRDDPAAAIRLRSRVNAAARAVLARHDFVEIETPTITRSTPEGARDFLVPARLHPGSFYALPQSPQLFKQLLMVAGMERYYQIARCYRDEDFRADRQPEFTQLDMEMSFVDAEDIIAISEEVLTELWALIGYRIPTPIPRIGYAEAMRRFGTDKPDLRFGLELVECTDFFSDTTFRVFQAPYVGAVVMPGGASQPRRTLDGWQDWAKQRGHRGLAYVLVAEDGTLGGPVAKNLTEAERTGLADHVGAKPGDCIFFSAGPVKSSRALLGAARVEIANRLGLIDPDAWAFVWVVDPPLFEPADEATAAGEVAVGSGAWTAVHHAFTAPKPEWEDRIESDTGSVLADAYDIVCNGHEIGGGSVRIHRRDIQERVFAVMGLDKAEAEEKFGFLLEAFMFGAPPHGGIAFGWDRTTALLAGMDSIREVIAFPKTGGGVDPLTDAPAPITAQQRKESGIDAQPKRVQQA

[2] = target: Shiga toxin 2 (Escherichia coli O157:H7) (UniProt P09385+P09386); assay: E. coli 0.157:H7 Shiga Toxin SOP - stx2 screening assay; format: functional; set-up: scale not given: direction of the effect not stated beside the values; settings: 30 µM

| Structure (SMILES) | Percent Effect [1] | Percent Effect [2] |
| --- | --- | --- |
| COCCC1COC2(CCN(C(=O)c3ccco3)CC2)C1 (stereo unspecified) | -0.368% | -2.25% |
| CN1N=C(C(=O)N2CCCC(CCc3c(F)cccc3F)C2)CCC1=O (stereo unspecified) | -2.6% | 9.43% |
| O=C(NCCn1ccc(-c2ccccn2)n1)C1CC1 | 2.14% | -6.67% |
| Cc1ccn(-c2ccccc2NCc2cccnc2C)n1 | -3.62% | 0.821% |
| CN(Cc1cccs1)C(=O)CS(=O)(=O)Cc1ccc(Cl)c(Cl)c1 | 3.86% | 0.473% |
| CC(C)NC(=O)C1CN(C(=O)N2CCCC2)CC12CCOCC2 (stereo unspecified) | -2.03% | 8.24% |
| Cc1ccc(Cl)cc1N1CCC(CNC(=O)CCn2ccnn2)C1 (stereo unspecified) | 2.9% | -49.4% |
| Cc1nc(C2CCCN2CC(=O)N(Cc2ccsc2)C2CC2)no1 (stereo unspecified) | 0.787% | 0.717% |
| N#Cc1cccc(C(=O)N2CCc3ncc(Cn4cccn4)n3CC2)c1 | 3.32% | 9.25% |
| Cn1cc(C2CC(=O)NC23CCN(CC2CC2)CC3)cn1 (stereo unspecified) | -4.05% | -21.4% |
| O=C(NCCn1ccnc1)c1cccc(F)c1 | 3.65% | 24.2% |
| CNS(=O)(=O)c1ccc(C(=O)N2CCCC2Cc2ccccc2)o1 (stereo unspecified) | -3.06% | 18.2% |
| Cc1cccc(CN2CCc3ncnc(N4CCOCC4)c3CC2)n1 | -3.01% | -8.89% |
| O=C(Nc1cc(F)ccc1OCC1CCCO1)c1ccc(O)nc1 (stereo unspecified) | 5.1% | 33.8% |
| Cc1cccc2c1cnn2CCC(=O)NCC(=O)N(C)C | -1.19% | -22.2% |
| c1csc(-c2nc(CN3CCOC(Cn4cccn4)C3)co2)c1 (stereo unspecified) | 9.95% | 13.2% |
| O=C(c1ccc2c(c1)COC2)N1CCN(CC2CC2)CC1 | -0.514% | -1.4% |
| CCOc1ncccc1C(=O)N1CCCC1c1c(C)nn(C)c1OC (stereo unspecified) | -0.602% | -8.49% |
| Cc1cnn(CC2CCCN2CC(=O)Nc2cc(C(C)(C)C)no2)c1 (stereo unspecified) | 0.278% | -37.5% |
| COCCN(C)C(=O)Nc1ccc2c(ccn2CCOC)c1 | -1.14% | -20.9% |
| O=C(CCc1cccs1)N1CCCCC1Cn1cccn1 (stereo unspecified) | -2.77% | 1.06% |
| Cc1nc(CN2CCCC(N(C)Cc3nnsc3Cl)C2)no1 (stereo unspecified) | -2.25% | 18.2% |
| CC(C)(C)c1cnc(CN2CCC[C@H]2CO)o1 | -4.22% | -5.47% |
| O[C@H]1CCN(Cc2ccoc2)[C@H]1Cc1cccnc1 | 6.58% | -6% |
| Cc1nc(-c2ccccc2)n(CC(=O)NCC(C)C)n1 | -3.61% | 22% |
| Cc1nc2c(c(C)c1CC(=O)Nc1cccc(C#N)c1)c(=O)[nH]n2C | 4.67% | 5.09% |
| FC1(F)CCN(Cc2ccncc2)CC12CCN(Cc1ccccn1)C2 (stereo unspecified) | 4.66% | -2.47% |
| Cc1nc2n(n1)CC(Nc1cc(C(F)(F)F)nc3ncnn13)CC2 (stereo unspecified) | -5.49% | -1.67% |

Source: ChEMBL document CHEMBL3988442, “University of Dundee, Small-Polar-MMV Screening Library” (2021)
